# Bioassay records: PubChem, National Center for Advancing Translational Sciences (NCATS)
# Compounds with a hit are over-represented: about 4.1% of the library has one in this group of screens.
# AmpC inh detg: blocks E. coli AmpC beta-lactamase in detergent assay. Potency, µM (top dose mostly 114 µM), inactives show at the highest dose activity change, negative = inhibition, usual class: inhibitors. AID 485294. actives 0.041% (n = 370,000). P00811. AmpC hydrolysis of nitrocefin, absorbance 480 nm, 0.01% Triton;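 further: 0% = no-compound wells and -100% = no-enzyme wells; nearly all actives have a fitted effect of over 25% in size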
# Target sequence (P00811 whole entry, looked up): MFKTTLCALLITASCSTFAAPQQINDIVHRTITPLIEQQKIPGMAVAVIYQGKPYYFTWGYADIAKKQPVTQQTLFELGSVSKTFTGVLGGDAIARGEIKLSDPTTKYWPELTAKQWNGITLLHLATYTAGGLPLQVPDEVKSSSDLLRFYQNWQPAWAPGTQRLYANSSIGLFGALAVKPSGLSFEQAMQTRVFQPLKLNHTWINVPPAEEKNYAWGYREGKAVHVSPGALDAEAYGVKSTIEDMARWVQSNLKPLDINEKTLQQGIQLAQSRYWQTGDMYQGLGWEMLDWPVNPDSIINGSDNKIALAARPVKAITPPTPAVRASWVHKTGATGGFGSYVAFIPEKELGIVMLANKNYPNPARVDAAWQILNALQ
#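 AmpC (5.3 nM in the dispensed reagent) in 20 mM phosphate pH 7.0 with 0.01% (detergent screen) or 0.0001% Triton X-100 was preincubated with compounds for 15 min at room temperature. Nitrocefin was then added from an 800 uM solution, and hydrolysis was followed at 480 nm.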
# Sm TGR inh: S. mansoni TGR enzyme inhibition. Q962Y6. AID 485364. purified TGR, DTNB reduction, TNB absorbance 405 nm. actives 3% (n = 360,000). Potency, µM (doses to about 114 µM), inactives show top-dose activity change, negative = inhibition, usual class: inhibitors; further: nearly all actives have a fitted effect of over 60% in size
#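 TGR 20 nM + NADPH 100 uM (dispensed conc.), cpd preinc 15 min RT; start with NADPH (500 uM addition) then DTNB (15 mM addition). Kinetic TNB absorbance, 405 nm filter. Four-parameter Hill fit across titration.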
# AMA1-RON2 inh: disrupts binding of P. falciparum AMA1 to RON2; AlphaScreen AMA1-biotinylated RON2 peptide binding; Potency, µM (titrated, usually from 58.2 µM), for inactives: top-dose activity change, negative = inhibition, actives largely listed as inhibitors; actives 0.2% (n = 360,000);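 further: 0% = vehicle wells and -100% = peptide control; nearly all actives have a fitted effect of over 45% in size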
#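 AMA1 (3D7) with his tag at 25 nM final met compounds first, then biotinylated RON2 peptide at 25 nM; detection used donor plus acceptor beads, 10 µg/mL apiece, read by AlphaScreen after 30 min at room temperature.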
# AmpC inh no detg: AmpC beta-lactamase inhibition without detergent; P00811; actives 0.52% (n = 330,000); AmpC nitrocefin hydrolysis, absorbance 480 nm, 0.0001% Triton; Potency, µM (top dose mostly 57.1 µM), inactives show top-dose activity change, negative = inhibition, most hits filed as inhibitors;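 further: plate controls were no compound for no effect and no enzyme for full effect; nearly all actives have a fitted effect of over 20% in size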
#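 20 mM phosphate pH 7.0 + 0.01% (detergent screen) or 0.0001% Triton X-100; 5.3 nM AmpC reagent; cpd preinc 15 min RT; nitrocefin (800 uM stock) to start; A480 q20 s × 4 min; Activity was normalised to no-enzyme and no-compound control wells.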
# FMDV antiviral: antivirals against foot and mouth disease virus; FMDV antiviral cell-based qHTS; actives 1.2% (n = 410,000); Potency, µM (highest dose often 57.9 µM), without a hit: top-dose activity change, negative = inhibition, usual class: inhibitors; calls by dose curve; tested in HEK293T cells; further: read-out not given here; nearly all actives have a fitted effect of over 45% in size
# Numbers without * were called inactive; ? = inconclusive; . = no result shown; [ ] = another dose, or the depositor's remark. Unless noted, the call rests on the fitted dose curve; in most records, active means well fitted curve in the direction sought with a large enough effect; inconclusive means small, poorly fitted or top-dose-only effect, or another doubt; inactive means no such curve, though single readings can be large; an effect the other way counts as inactive or inconclusive. Unless noted, on the % scale 0 is the no-effect control and ±100 the full control effect; potency means the concentration at half of the fitted maximal effect.
SMILES,AmpC inh detg,Sm TGR inh,AMA1-RON2 inh,AmpC inh no detg,FMDV antiviral
Cc1c(Cl)cccc1NC(=O)CSc1nc(=O)n(Cc2cccnc2)c2c1CCC2,-1.3%,-0.5%,.,.,-18.3%
CCCOc1ccc(NC(=O)CC2C(=O)N(c3cccc(OC)c3)C(=O)N2Cc2cccs2)cc1 (stereo not given),-2.5%,-2.3%,.,.,3.1%
COc1ccc(CCNC2=C(Cl)C(=O)N(CCc3ccccc3)C2=O)cc1OC,-5.1%,-13.1%,7.9%,44.9%,22.4µM*
CC(=O)c1ccc2c(c1)OCO2,?,-13.3%,-3.5%,-9.6%,-21.1%
COc1ccc(Cn2ccc3nc(C)c(C(=O)N4CCN(c5cc(C)ccc5C)CC4)cc3c2=O)cc1,22.1%,-3.6%,.,.,?
CCOC(=O)[C@]12Cc3cc(OC)ccc3[C@H]1N(C1CCCCC1)C(=O)c1ccccc12,.,.,1.8%,.,8.91µM*
Cc1ccc(S(=O)(=O)Cc2ccc(C(=O)O)o2)cc1,2.4%,22.4µM*,9.7%,-20.0%,-5.3%
CC1CCc2c(sc(NC(=O)Cn3nc(C(=O)O)c4ccccc4c3=O)c2C#N)C1 (stereo not given),?,28.2µM*,-2.7%,-29.9%,15.1%
Cn1c(=O)n(C/C=C/c2ccccc2)c(=O)c2c1nc1n2CCN1c1ccc(F)cc1,19.8%,-1.3%,.,.,-2.3%
CCC(C)NC(=O)c1ccc2c(c1)N=C(C)c1cc(C)ccc1S2 (stereo not given),-4.3%,1.5%,.,.,-18.0%
COc1ccc(NC(=O)C2Cc3c(-c4ccccc4Oc4ccccc4)ccnc3O2)cc1 (stereo not given),.,.,-13.9%,.,0.0%
CC(=O)c1ccc(NC(=O)c2cc(CC(C)C)on2)cc1,?,3.6%,16.2%,50.1µM*,73.6%
COc1cccc(N2CCN(C(=O)CCS(=O)(=O)c3ccc4c(c3)oc(=O)n4C)CC2)c1,-3.3%,25.1µM*,-3.7%,40.5%,6.3%
CC12Cc3cnoc3C=C1CCC1C2CCC2(C)C1CCC2(C)O (stereo not given),.,.,0.0%,.,35.5µM*
CC[N+](CC)(CC)CCCCOc1ccc2c(c1)C(=O)c1cc(OCCCC[N+](CC)(CC)CC)ccc1-2,0.8%,20µM*,-5.1%,-6.3%,-6.8%
Cc1ccc(NC(=O)Cn2cnc3c(oc4ccccc43)c2=O)cc1Cl,-3.8%,-2.3%,.,.,-0.2%
O=C(Nc1nc(-c2ccco2)c(-c2ccco2)s1)c1c(F)cccc1Cl,-8.8%,22.4µM*,-26.9%,-43.1%,-23.7%
Cc1ccc(CNC(=O)c2cc3c(=O)n(Cc4ccco4)ccc3nc2C)cc1,3.7%,25.1µM*,.,.,-11.7%
CCc1ccccc1-n1c(SCC(=O)NC)nnc1-c1cccnc1,35.5µM*,-12.3%,15.3%,1.1%,-23.9%
C=CC(=O)Nc1cccc(Oc2ccnc3[nH]ccc23)c1,.,.,25.1µM*,.,-14.1%
O=C(NCc1ccc(Cl)cc1)c1ccc2c(Cl)c3c(nc2c1)CCCC3,-4.7%,0.5%,.,.,-18.9%
COc1ccc(CCNC(=O)C(=O)NCC(c2cccs2)S(=O)(=O)c2ccc(F)cc2)cc1 (stereo not given),-0.5%,-4.9%,.,.,39.8µM*
CCC(=O)Nc1cc2[nH]c(=O)cc(C)c2cc1C,-13.8%,-1.6%,-8.5%,-19.7%,-7.2%
COC(=O)c1ccc(CN2CCN(Cc3ccc(C(=O)OC)o3)CC2)o1,-6.6%,35.5µM*,2.0%,-5.7%,7.6%
COc1ccc(N2CC(C(=O)Nc3ccc(NC(C)=O)cc3)CC2=O)cc1 (stereo not given),14.1%,-6.0%,.,.,-3.5%
SMILES,AmpC inh detg,Sm TGR inh,AMA1-RON2 inh,AmpC inh no detg,FMDV antiviral
C/C=C(\C)C(=O)NCCN1C2=NC[C@H](Cc3ccc(O)cc3)N2C[C@H]1Cc1ccc(O)cc1,5.1%,50.1µM*,-9.2%,-13.2%,-15.8%
O=S(=O)(c1cc(Br)c(Br)s1)N1CCN(c2ccccc2)CC1,5.6%,14.5%,.,.,-16.0%
COc1ccccc1NC(=O)Cn1c(SCC(=O)NCc2ccccc2)nc2ccccc21,-2.0%,-7.1%,.,.,40.6%
Fc1ccc(-n2ncc3c(N4CCN(c5ccccc5F)CC4)ncnc32)cc1,-5.3%,-3.5%,.,.,-18.5%
COC(=O)\C(C(C)=O)=C(/C=C/C=C/C=C/N(C)C)N(C)C,-12.5%,35.5µM*,-7.1%,-17.0%,-20.2%
COC(=O)c1ccc(C(=O)NCC2Cc3cccc(-c4ccc(C(=O)OC)cn4)c3O2)cc1 (stereo not given),.,.,.,.,9.5%
ClC1=C(Cl)[C@]2(Cl)[C@@H]3[C@H]4C[C@H]([C@@H]5O[C@H]45)[C@@H]3[C@@]1(Cl)C2(Cl)Cl,.,.,.,.,-29.2%
Cn1c(SCC(=O)Nc2ccccc2F)nnc1-c1cccnc1,?,3.8%,-0.7%,-4.1%,13.4%
CCC1Oc2ccc(C)cc2N(CC(=O)N(Cc2ccc(C)o2)C2CCCC2)C1=O (stereo not given),-1.9%,0.0%,-9.5%,14.1%,22.4µM*
COc1cc(-c2nc3ccccn3c2NCc2ccccc2)ccc1SC1CCCCC1,-1.2%,3.8%,-15.5%,-21.2%,22.4µM*
COCCCn1c(SCC(=O)Nc2ccc(F)cc2)nc2c(sc3ccccc32)c1=O,-5.5%,4.0%,.,.,2.6%
Cc1ccc(-n2ncc3c(N4CCN(Cc5ccccc5)CC4)ncnc32)cc1C,-4.3%,-3.0%,.,.,14.1µM*
Cc1c(C)[n+](=O)c2c(n1[O-])C(Br)CCC2Br (stereo not given),2.3%,39.8µM*,-17.7%,-11.6%,5.6%
O=C1c2ccccc2C(=O)c2cc(S(=O)(=O)Nc3ccccc3)ccc21,-11.8%,?,-29.9%,28.2µM*,-18.7%
COc1ccc(-c2nc(CSCC(=O)N3CCN(c4ccccc4)CC3)c(C)o2)cc1,-8.2%,2.3%,.,.,35.5µM*
Cc1cc(C)c(S(=O)(=O)Nc2cc(Cl)c3oc4c(c3c2)C(=O)CCC4)cc1C,-9.8%,0.0%,.,.,37.0%
COc1cc2oc(=O)c3c4c(cc5ccc(c1CCN(C)C)c2c53)OCO4,.,.,.,.,-6.0%
CC(C)(C)c1ccc(OCC(=O)NCc2ccco2)c(Br)c1,4.9%,10µM*,19.5%,23.0%,-4.8%
O=C(COc1ccccc1)NNc1c2ccccc2nc2ccccc12,7.3%,5.9%,-24.4%,-4.7%,25.1µM*
Cc1ccc(CNC(=O)Nc2ccc(F)cc2F)n1C,?,31.6µM*,2.3%,-21.2%,-7.2%
O=C(CSc1nc2ccccc2nc1Cc1ccccc1F)Nc1cccc(C(F)(F)F)c1,?,79.4µM*,.,.,-7.0%
COc1ccc(-c2nc(CCNC(=O)c3cccs3)cs2)cc1OC,6.5%,-1.8%,.,.,?
CNC[C@H](O)c1ccc(O)c(O)c1,-0.9%,14.1µM*,?,-26.3%,-4.1%
Cc1cccc(CS(=O)(=O)Cc2ccc(C(=O)NCc3cccs3)o2)c1,-4.3%,35.5µM*,0.0%,-25.6%,-22.4%
O=C(CSc1ccccc1)N1CCN(C(=O)c2ccco2)CC1,-1.3%,?,11.0%,-10.5%,6.0%
CCOCCc1nn2c(=O)cc(COC(=O)c3ccc(NC(=O)c4ccc(F)cc4)cc3)nc2s1,?,6.8%,.,.,-18.7%
